# Source: PubChem BioAssay (National Center for Advancing Translational Sciences (NCATS))
# DT40 TDP1 CPT = qHTS for Inhibitors of human tyrosyl-DNA phosphodiesterase 1 (TDP1): qHTS in cells in presence of CPT; actives 12% (n = 420,000); chicken DT40 Tdp1-/-;hTDP1 cells + 20 nM CPT, ATP luminescence, 48 h; Potency, µM (highest dose often 46.2 µM), hits mostly inhibitors; further: nearly all actives have a fitted effect of over 55% in size
#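 Cell growth measured by CellTiter-Glo luminescence after a minimum 48 h, 37 C compound exposure with 20 nM CPT in Tdp1-knockout DT40 cells stably expressing hTDP1, seeded 400/well; qHTS titration format.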
# KB-V1 cytotox = qHTS assay for MDR1-selective chemotherapeutics: Primary screen using the drug-selected MDR subline cells KB-V1. KB-V1 MDR cells viability, CellTiter-Glo, 72 h. Potency, µM (top dose mostly 46.1 µM), usual class: cytotoxic. actives 3.4% (n = 400,000). AID 1347076, 2019; further: nearly all actives have a fitted effect of over 60% in size
#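 KB-V1, DMEM (no phenol red) + 10% FBS; cpd pin-transferred, titration series; 72 h, 37 degrees C; CellTiter-Glo, luminescence. Data normalized, curve-fit.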
# HT1080 IDH1KD tx = qHTS for induction of synthetic lethality in tumor cells producing 2HG: qHTS for the HT-1080-IDH1KD cell line; HT-1080 IDH1 knockdown viability, ATP luminescence, 48 h; Potency, µM (top dose mostly 46.1 µM), actives largely listed as cytotoxic; actives 2% (n = 360,000)
#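 CellTiter-Glo luminescence after 48 h compound exposure at 37 degrees C of IDH1-knockdown HT-1080 cells in 5% FBS RPMI. %Activity scaled between DMSO wells and cell-free media wells, with curves fitted and assigned curve classes.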
# HT1080-NT tox = qHTS for induction of synthetic lethality in tumor cells producing 2HG: qHTS for the HT-1080-NT fibrosarcoma cell line | HT-1080-NT fibrosarcoma viability, CellTiter-Glo ATP luminescence, 48 h | Potency, µM (highest dose often 46.1 µM), actives largely listed as cytotoxic | actives 1.6% (n = 360,000);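 further: NT is the 2HG producing partner of a matched IDH1 knockdown line; nearly all actives have a fitted effect of over 55% in size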
#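 Luminescent CellTiter-Glo readout after 48 hours of compound exposure at 37 degrees C defined viability of HT-1080-NT cells. Activity was normalized to DMSO wells and cell-free media wells; concentration-response curves were fitted and assigned curve classes.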
# KB-3-1 cytotox = qHTS assay for MDR1-selective chemotherapeutics: Primary screen using the parental adenocarcinoma cell KB-3-1. KB-3-1 viability, CellTiter-Glo ATP luminescence, 72 h. Potency, µM (titrated, usually from 46.1 µM), most hits filed as cytotoxic. actives 1.4% (n = 400,000); further: nearly all actives have a fitted effect of over 60% in size
#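 Cytotoxicity in the drug-sensitive parental line KB-3-1 was scored as loss of CellTiter-Glo luminescence following 72 h incubation with compound. Values come from curve fitting of normalized concentration-response data.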
# TDP1 cell noCPT = qHTS for Inhibitors of human tyrosyl-DNA phosphodiesterase 1 (TDP1): qHTS in cells in absence of CPT; actives 15% (n = 420,000); DT40 Tdp1-/- hTDP1 cells, no CPT, ATP luminescence, 48 h; Potency, µM (series often up to 46.2 µM), most hits filed as inhibitors; further: nearly all actives have a fitted effect of over 55% in size
#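 Cells were dispensed at 400 per well, compounds added by pin tool, plates incubated ≥48 hr at 37 °C, then CellTiter-Glo added for 30 min at room temperature before luminescence reading. Line: DT40 Tdp1-/- complemented with hTDP1; camptothecin omitted.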
# A number is an active result; i = inactive; ? = inconclusive; nt = no result given; [ ] = remark or other dose. Compounds with a hit are over-represented: about 19% of the library has one in this group of screens. The call rests on the fitted dose curve; in most records, active means well fitted curve in the direction sought with a large enough effect; inconclusive means small, poorly fitted or top-dose-only effect, or another doubt; inactive means no such curve, though single readings can be large; an effect the other way counts as inactive or inconclusive.
SMILES,DT40 TDP1 CPT,KB-V1 cytotox,HT1080 IDH1KD tx,HT1080-NT tox,KB-3-1 cytotox,TDP1 cell noCPT
CC1CCN(c2nc3c(S(=O)(=O)c4ccccc4)nnn3c3ccc(Cl)cc23)CC1,16µM,i,nt,nt,i,18µM
Cc1ccc(C)c(-n2c(-c3ccc(Br)cc3)csc2=NC(=O)c2ccccc2F)c1,12µM,?,i,i,12µM,4.6µM
OCC1CCCN(c2nc(CN3CCCCC3)nc3scc(-c4ccccc4)c23)C1 (configuration not stated),15µM,i,i,i,i,?
COc1ccc2c(c1)c(CC(=O)NCc1cc([N+](=O)[O-])ccc1O)c(C)n2C(=O)c1ccc(Cl)cc1,i,?,i,?,?,?
O=C(NCc1ccccc1)C1CCCN(S(=O)(=O)c2cccc3nonc23)C1 (configuration not stated),?,18µM,i,i,i,?
Cc1cc(C)n2ncc(-c3cccc(Br)c3)c2n1,i,i,i,i,i,i
COC(=O)c1c(NC(=O)CN2CCC3(O)CCCCC3C2c2cc(OC)ccc2OC)sc(C)c1C (configuration not stated),13µM,?,i,i,?,10.3µM
CCOC(=O)N1CCN(Cc2nc3cc(NC(=O)c4ccco4)ccc3n2C)CC1,i,i,i,i,i,i
CCCc1nnc(NC(=O)c2cc(=O)c3cc(Cl)ccc3o2)s1,i,?,nt,nt,i,i
Cc1ccc(N2CCN(C(=O)c3cn(C)c4ccc(S(=O)(=O)N(C)C)cc4c3=O)CC2C)cc1 (configuration not stated),i,i,nt,nt,i,i
COCC(=O)Nc1cc(C(=O)N2CCN(c3ccccc3)C(=O)C2)cc2nc(-c3ccccc3)n(C)c12,i,nt,nt,nt,nt,i
O=C(CCCOc1ccc(Cl)cc1Cl)N/N=C/c1ccccc1,?,?,i,i,i,?
Cc1cc(Cl)ccc1NC(=O)c1cc2ccccn2n1,?,i,nt,nt,i,?
CC(O)CNc1ncnc2nc[nH]c12 (configuration not stated),i,i,i,i,i,i
COc1ccc(Cl)cc1NC(=O)Cc1ccc(NC(=O)N2CCCCc3ccccc32)cc1,18.4µM,i,nt,nt,i,20.6µM
O=C(COc1ccccc1[N+](=O)[O-])NCCCN1CCCC1=O,i,i,i,i,i,i
COc1ccc2c(c1)c(CC(=O)Nc1cc(C)ccc1C)c(C)n2C(=O)c1ccc(Cl)cc1,?,i,i,i,i,16.4µM
COc1ccc(NC(=O)C(=O)NCCc2ccc(OC)c(OC)c2)c(OC)c1,?,i,nt,nt,i,?
COc1cccc(NC(=O)CN(C)C(=O)c2ccc(COc3ccccc3)cc2)c1,?,?,i,i,i,16µM
Cc1c(C(=O)Nc2cccc(C(F)(F)F)c2)sc2nc3n(c(=O)c12)CCC3,23.1µM,i,nt,nt,?,23.1µM
O=C(N/C(=C\c1cccs1)C(=O)N1CCCCCC1)c1ccccc1,i,i,i,i,i,i
CCOC(=O)c1c(C)[nH]c(C)c1C(=O)Cn1nnc(-c2ccccc2C)n1,15µM,16µM,i,i,i,?
CCn1ncc(C2=NOC(C(=O)Nc3cnn(C45CC6CC(CC(C6)C4)C5)c3)C2)c1C (configuration not stated),?,3.3µM,?,?,?,?
COc1ccc(CCNC(=O)CN(c2ccc(C)cc2)S(=O)(=O)c2ccc(OC)cc2)cc1,?,i,nt,nt,i,23µM
C=CCn1c(=O)c2c(nc3n2CCN3c2cccc(Cl)c2C)n(C)c1=O,i,8.2µM,i,i,i,?
SMILES,DT40 TDP1 CPT,KB-V1 cytotox,HT1080 IDH1KD tx,HT1080-NT tox,KB-3-1 cytotox,TDP1 cell noCPT
O=C(NCCc1ccccc1)C(=O)Nc1nccs1,i,i,i,?,i,i
CCOC(=O)c1c(NC(=O)Cc2coc3cc(C)cc(C)c23)sc2c1CCC2,i,i,nt,nt,i,i
COc1cc(-c2noc(-c3cc(C)[nH]n3)n2)cc(OC)c1OC,i,i,nt,nt,i,?
Brc1ccc(CSc2nnc(-c3ccccn3)n2Cc2ccco2)cc1,15µM,7.3µM,11µM,?,i,8.2µM
COC(=O)c1ccc(NC(=O)c2nc(S(=O)(=O)Cc3cccc(C)c3)ncc2Cl)cc1,0.58µM,9.2µM,21µM,12µM,15µM,0.52µM
COC(=O)c1ccc2nc(-c3ccc(C)cc3)c(CC3CCCCC3)n2c1,21µM,i,i,i,i,16µM
Cc1ccccc1C(=O)NNC(=S)NC(=O)c1cccnc1,?,i,i,i,?,?
CC(=O)CC1N(S(=O)(=O)c2ccc(C)cc2)c2ccccc2N1S(=O)(=O)c1ccc(C)cc1,i,?,i,i,i,i
CCc1nc2ccc(C(=O)NCc3ccccc3OC)cn2c1N(C)Cc1ccc(OC)cc1,16µM,?,?,?,i,21µM
COC(=O)c1sc(NC(=O)c2oc3ccccc3c2C)nc1C,?,i,i,i,i,3.7µM
CCc1cccc(NS(=O)(=O)c2ccc3c(c2)N(CC(=O)OC)C(=O)CS3)c1,18µM,nt,nt,nt,nt,?
COc1ccc(NS(=O)(=O)c2ccc(NS(=O)(=O)c3ccc4c(c3)OCCO4)cc2)cc1,?,i,nt,nt,i,?
CCC(=O)Nc1cccc(C(=O)/C=C/c2ccc(F)cc2)c1,4.6µM,i,?,i,?,2.6µM
O=C(c1ccc(OC2CCN(Cc3ccccc3OC(F)F)CC2)cc1)N1CCCC1,i,i,i,i,i,i
Cc1ccc2oc(=O)n(CCNC(=O)Nc3ccc(C)c(F)c3)c2c1,?,nt,nt,nt,nt,23µM
COc1cc(OC)c(NC(=O)Cn2cccc2)cc1Cl,i,?,i,i,i,i
CC(=O)c1c(C)[nH]c(C(=O)N2CCN(C(=O)c3ccco3)CC2)c1C,i,i,i,i,i,i
